# Test results published in PubChem BioAssay (NCATS).
# Inconclusive results are not listed. The source made the active and inactive calls. Calls follow the shape of the dose curve; as a rule, active = well fitted inhibition curve with a large enough effect; inconclusive = small, poorly fitted or top-dose-only effect; inactive = flat fitted curve, though single readings scatter.
# System: JCK
# Assay: qHTS profiling for inhibitors of Plasmodium falciparum proliferation (AID 504749); also: nearly all actives have a fitted effect of over 60% in size;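 as to activity, negative = inhibition: 0% = DMSO vehicle and full inhibition = artemisinin control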
# Details: P. falciparum in erythrocytes, SYBR Green DNA, 72 h; series mostly up to 28.7 µM; activity, negative = inhibition: at the top concentration
# How it was run: (§1)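 Infected RBCs, 0.3% parasitemia/2.5% Hct final; cpd 72 h, 37 C, 5% CO2; lysis buffer with saponin/triton/SYBR Green I, o/n RT dark; FI 485/535; norm. to artemisinin (0.29 uM) and DMSO.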
# Potency is read from the fitted curve at half-maximal effect.
SMILES,"activity, negative = inhibition",Potency
CCCCC(CC)COS(=O)(=O)O (stereo not given),12.6% (inactive),
CC1(O)CCC(C(C)(C)O)CC1 (stereo not given),6.3% (inactive),
CCCCCCOC(=O)c1cccnc1,4.02% (inactive),
FC(F)(F)COCC(F)(F)F,-10.1% (inactive),
CCCCCCCCCCCC(=O)N(CCO)CCO,3.84% (inactive),
O=P(O)(O)OC[C@H]1O[C@](O)(COP(=O)(O)O)[C@@H](O)[C@@H]1O,17.7% (inactive),
COc1cc(S(C)=O)ccc1-c1nc2ncccc2[nH]1 (stereo not given),-7.37% (inactive),
O=c1[nH]c(=O)n([C@H]2C[C@H](O)[C@@H](CO)O2)cc1/C=C/Br,-7.3% (inactive),
CC(=O)[C@H]1CC[C@H]2[C@@H]3C=CC4=CC(=O)CC[C@@]4(C)[C@H]3CC[C@]12C,5.17% [at 12.8 µM] (inactive),
NC(N)=O,2.18% (inactive),
CCC(C(=O)NC(N)=O)c1ccccc1 (stereo not given),4.39% (inactive),
CC(CCc1ccc(O)cc1)NCC(O)c1ccc(O)cc1 (stereo not given),10.6% (inactive),
Nc1nccs1,-1.46% (inactive),
NC(=S)NS(=O)(=O)c1ccc(N)cc1,2.99% (inactive),
O=C(OCc1ccccc1)c1ccc(O)cc1,12.8% (inactive),
CC1C(=O)CC2C3(C)CCC2(C(C)C(=O)O)C(=O)C13 (stereo not given),4.11% (inactive),
O=C(NNCS(=O)(=O)O)c1ccncc1,11.4% (inactive),
CC(=O)Nc1ccc(OC(C)=O)cc1,10.4% (inactive),
CC/C(=C(/CC)c1ccc(OP(=O)(O)O)cc1)c1ccc(OP(=O)(O)O)cc1,0.524% (inactive),
OC[C@H]1O[C@@](CO)(O[C@H]2O[C@H](CO)[C@@H](O)[C@H](O)[C@H]2O)[C@@H](O)[C@@H]1O,7.99% (inactive),

SMILES,"activity, negative = inhibition",Potency
[O-][N+](=Nc1ccccc1)c1ccccc1,-23.5% (inactive),
NC(=O)[C@H]1O[C@@H](O)[C@H](O)[C@@H](O)[C@@H]1O,2.57% (inactive),
CC(C)CCC[C@@H](C)[C@H]1CC[C@H]2[C@@H]3CC[C@@H]4C[C@H](O)CC[C@]4(C)[C@H]3CC[C@]12C,-14.1% (inactive),
ClC(Cl)Cl,17.7% (inactive),
FC(F)(F)C(F)(F)C(F)(F)C(F)(F)C(F)(F)F,10.5% (inactive),
CC(CC=O)CCCC(C)(C)O (stereo not given),1.13% (inactive),
CC(C)[C@H](N)C(=O)OCC(CO)OCn1cnc2c(=O)[nH]c(N)nc21 (stereo not given in full),11.1% (inactive),
CC(C)CCC[C@@H](C)[C@H]1CC[C@H]2[C@@H]3CC=C4C[C@@H](O)CC[C@]4(C)[C@H]3CC[C@]12C,-1.43% (inactive),
CC(C)c1ncc([N+](=O)[O-])n1C,-3.34% (inactive),
CCCc1ccc(C(=O)O)cc1,1.79% (inactive),
C=CC(=O)O,3.7% (inactive),
COC(=O)CC[C@H](N)C(=O)O,12.8% (inactive),
CN1C(=O)C[C@@H](C(=O)N[C@@H](Cc2cnc[nH]2)C(=O)N2CCC[C@H]2C(N)=O)NC1=O,-4.02% (inactive),
Cc1ncc(C[n+]2csc(CCOP(=O)(O)O)c2C)c(N)n1,-2.92% (inactive),
O=C(O)COc1ccccc1/C=N/NC(=O)c1ccncc1,4.64% (inactive),
O=C(/C=C/c1cccc(F)c1)NC1CC1,3.33% (inactive),
CC(C)(Oc1ccc(C2CCCc3ccccc32)cc1)C(=O)O (stereo not given),16.3% (inactive),
O=C(O)[C@H]1C(=CCO)O[C@H]2CC(=O)N12,0.384% (inactive),
CN=C1C=CC(=C(c2ccc(N(C)C)cc2)c2ccc(N(C)C)cc2)C=C1,,2.51 µM (active)
CO,10.3% (inactive),

# System: N140
# Assay: as above
# Details: P. falciparum in erythrocytes, SYBR Green DNA, 72 h; series mostly up to 28.7 µM; activity, negative = inhibition: at the top concentration
# How it was run: as §1
SMILES,"activity, negative = inhibition",Potency
CCCCC(CC)COS(=O)(=O)O (stereo not given),19% (inactive),
CC1(O)CCC(C(C)(C)O)CC1 (stereo not given),6.27% (inactive),
CCCCCCOC(=O)c1cccnc1,10.3% (inactive),
FC(F)(F)COCC(F)(F)F,8.54% (inactive),
CCCCCCCCCCCC(=O)N(CCO)CCO,2.37% (inactive),
O=P(O)(O)OC[C@H]1O[C@](O)(COP(=O)(O)O)[C@@H](O)[C@@H]1O,12.7% (inactive),
COc1cc(S(C)=O)ccc1-c1nc2ncccc2[nH]1 (stereo not given),11.6% (inactive),
O=c1[nH]c(=O)n([C@H]2C[C@H](O)[C@@H](CO)O2)cc1/C=C/Br,13.5% (inactive),
CC(=O)[C@H]1CC[C@H]2[C@@H]3C=CC4=CC(=O)CC[C@@]4(C)[C@H]3CC[C@]12C,2.28% [at 12.8 µM] (inactive),
NC(N)=O,8.51% (inactive),
CCC(C(=O)NC(N)=O)c1ccccc1 (stereo not given),6.97% (inactive),
CC(CCc1ccc(O)cc1)NCC(O)c1ccc(O)cc1 (stereo not given),21.4% (inactive),
Nc1nccs1,12.7% (inactive),
NC(=S)NS(=O)(=O)c1ccc(N)cc1,12.8% (inactive),
O=C(OCc1ccccc1)c1ccc(O)cc1,5.96% (inactive),
CC1C(=O)CC2C3(C)CCC2(C(C)C(=O)O)C(=O)C13 (stereo not given),-5.75% (inactive),
O=C(NNCS(=O)(=O)O)c1ccncc1,4.74% (inactive),
CC(=O)Nc1ccc(OC(C)=O)cc1,8.03% (inactive),
CC/C(=C(/CC)c1ccc(OP(=O)(O)O)cc1)c1ccc(OP(=O)(O)O)cc1,5.86% (inactive),
OC[C@H]1O[C@@](CO)(O[C@H]2O[C@H](CO)[C@@H](O)[C@H](O)[C@H]2O)[C@@H](O)[C@@H]1O,13.5% (inactive),

SMILES,"activity, negative = inhibition",Potency
[O-][N+](=Nc1ccccc1)c1ccccc1,8.96% (inactive),
NC(=O)[C@H]1O[C@@H](O)[C@H](O)[C@@H](O)[C@@H]1O,16.8% (inactive),
CC(C)CCC[C@@H](C)[C@H]1CC[C@H]2[C@@H]3CC[C@@H]4C[C@H](O)CC[C@]4(C)[C@H]3CC[C@]12C,-1.7% (inactive),
ClC(Cl)Cl,12.7% (inactive),
FC(F)(F)C(F)(F)C(F)(F)C(F)(F)C(F)(F)F,7.63% (inactive),
CC(CC=O)CCCC(C)(C)O (stereo not given),-8.2% (inactive),
CC(C)[C@H](N)C(=O)OCC(CO)OCn1cnc2c(=O)[nH]c(N)nc21 (stereo not given in full),-0.87% (inactive),
CC(C)CCC[C@@H](C)[C@H]1CC[C@H]2[C@@H]3CC=C4C[C@@H](O)CC[C@]4(C)[C@H]3CC[C@]12C,8.34% (inactive),
CC(C)c1ncc([N+](=O)[O-])n1C,6.69% (inactive),
CCCc1ccc(C(=O)O)cc1,7.2% (inactive),
C=CC(=O)O,20.1% (inactive),
COC(=O)CC[C@H](N)C(=O)O,16.2% (inactive),
CN1C(=O)C[C@@H](C(=O)N[C@@H](Cc2cnc[nH]2)C(=O)N2CCC[C@H]2C(N)=O)NC1=O,11.7% (inactive),
Cc1ncc(C[n+]2csc(CCOP(=O)(O)O)c2C)c(N)n1,3.87% (inactive),
O=C(O)COc1ccccc1/C=N/NC(=O)c1ccncc1,16.1% (inactive),
O=C(/C=C/c1cccc(F)c1)NC1CC1,12.5% (inactive),
CC(C)(Oc1ccc(C2CCCc3ccccc32)cc1)C(=O)O (stereo not given),10.5% (inactive),
O=C(O)[C@H]1C(=CCO)O[C@H]2CC(=O)N12,19.4% (inactive),
CN=C1C=CC(=C(c2ccc(N(C)C)cc2)c2ccc(N(C)C)cc2)C=C1,,0.708 µM (active)
CO,14.3% (inactive),
